Data: PubChem BioAssay (Tox21)
Results filed as inconclusive are left out. Where a call stands in place of a potency, no number is given. Active and inactive are the calls of the source. Unless noted, the call rests on the fitted dose curve; in most records, active means well fitted curve in the direction sought with a large enough effect in the repeat runs; inconclusive means weak or mixed curves; inactive means no such curve, though single readings can be large; an effect the other way counts as inactive or inconclusive.

biological target: Thyrotropin-releasing hormone receptor (Homo sapiens) (UniProt P34981); test: qHTS assay to identify small molecule agonists of the thyrotropin-releasing hormone receptor (TRHR) signaling pathway (AID 1346891; calls by dose curve); conditions: TRHR-HEK293 calcium fluorescence, agonist mode; series mostly up to 57.6 µM
Outline: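 Intracellular calcium rise, read as fluorescence every second for 3 min, served as the agonist signal in dye-loaded HEK293 cells expressing TRHR; each compound ran at 15 concentrations in triplicate.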

Chain of Thyrotropin-releasing hormone receptor (Homo sapiens) (P34981 whole entry, looked up): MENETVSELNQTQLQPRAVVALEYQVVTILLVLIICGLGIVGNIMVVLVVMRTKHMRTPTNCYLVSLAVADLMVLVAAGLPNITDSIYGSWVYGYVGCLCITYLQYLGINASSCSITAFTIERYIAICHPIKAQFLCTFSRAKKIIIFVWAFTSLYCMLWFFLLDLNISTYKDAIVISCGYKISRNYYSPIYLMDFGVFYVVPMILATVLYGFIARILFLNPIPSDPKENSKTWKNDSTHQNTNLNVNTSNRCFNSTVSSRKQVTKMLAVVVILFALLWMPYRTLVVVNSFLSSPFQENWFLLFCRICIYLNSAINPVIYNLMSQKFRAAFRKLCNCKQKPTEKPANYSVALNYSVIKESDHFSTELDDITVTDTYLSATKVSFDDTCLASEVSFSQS

| SMILES | outcome |
| --- | --- |
| CCCCCC[C@@H](CCC)C(=O)O | inactive |
| CC(=O)O[C@H](CC(=O)[O-])C[N+](C)(C)C | inactive |
| CCOC(=O)[C@H](CCc1ccccc1)N[C@@H](C)C(=O)N1CCC[C@H]1C(=O)O | inactive |
| [O-][N+](=Nc1ccccc1)c1ccccc1 | inactive |
| CO | inactive |
| CN(C)C(=O)C(CCN1CCC(O)(c2ccc(Cl)cc2)CC1)(c1ccccc1)c1ccccc1 | inactive |
| COc1ccc(N=[N+]([O-])c2ccc(OC)cc2)cc1 | inactive |
| COc1nc(C)nc(N)n1 | inactive |
| O=C(O)CCNC(=O)c1ccc(N=Nc2ccc(O)c(C(=O)O)c2)cc1 | inactive |
| NC(=O)CCCCC1CCSS1 (configuration not stated) | inactive |
| CCCC(=O)O[C@]1(C(=O)CCl)[C@@H](C)C[C@H]2[C@@H]3CCC4=CC(=O)C=C[C@]4(C)[C@@]3(F)C(=O)C[C@@]21C | inactive |
| O=C(O)Cc1cc(I)c(Oc2cc(I)c(O)c(I)c2)c(I)c1 | inactive |
| CCN1CCCC1CNC(=O)c1cc(S(N)(=O)=O)ccc1OC (configuration not stated) | inactive |
| O=C(O)c1ccccc1-c1ccc(C(F)(F)F)cc1 | inactive |
| CCn1c(=O)c2c(nc(/C=C/c3ccc(OC)c(OC)c3)n2C)n(CC)c1=O | inactive |
| Cc1c(C)n(CCN(C)C)c2ccc(C(=O)OCCN(C)C)cc12 | inactive |
| CC(CCO)CCCC(C)(C)O (configuration not stated) | inactive |
| O=C1C(CCS(=O)c2ccccc2)C(=O)N(c2ccccc2)N1c1ccccc1 (configuration not stated) | inactive |
| CCN1CCCC(OC(=O)C(c2ccccc2)c2ccccc2)C1 (configuration not stated) | inactive |

system: not listed separately; test: Human pregnane X receptor (PXR) small molecule agonists, qHTS cell viability counter screen (AID 1346977); conditions: PXR-Luc HepG2 viability, CellTiter-Fluor, 24 h; series mostly up to 92.4 µM; further: nearly all actives have a fitted effect of over 50% in size; further: potency means the concentration at half of the fitted maximal effect
Outline: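 PXR-Luc HepG2, 2,000 cells/well, 5% charcoal-stripped FBS; 5hr settle; cpd 24hr, 37C/5% CO2; CellTiter-Fluor at 23hr, read 1hr later (fluorescence).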

| SMILES | Potency |
| --- | --- |
| Oc1cc(O)c2c(c1)O[C@H](c1ccc(O)c(O)c1)[C@H](O)C2 | inactive |
| CCCCCC[C@@H](CCC)C(=O)O | inactive |
| CC(=O)O[C@H](CC(=O)[O-])C[N+](C)(C)C | inactive |
| CCOC(=O)[C@H](CCc1ccccc1)N[C@@H](C)C(=O)N1CCC[C@H]1C(=O)O | inactive |
| C[C@H](O)C(=O)Nc1c(I)c(C(=O)NC(CO)CO)c(I)c(C(=O)NC(CO)CO)c1I | inactive |
| [O-][N+](=Nc1ccccc1)c1ccccc1 | inactive |
| NC(N)=NS(=O)(=O)c1ccc(N)cc1 | inactive |
| CO | inactive |
| CN(C)C(=O)C(CCN1CCC(O)(c2ccc(Cl)cc2)CC1)(c1ccccc1)c1ccccc1 | 23.7 µM (active) |
| COc1ccc(N=[N+]([O-])c2ccc(OC)cc2)cc1 | inactive |
| CCCC=O | inactive |
| COc1nc(C)nc(N)n1 | inactive |
| COc1cc(C)cc(O)c1 | inactive |
| COc1ccc(NC(C)=O)cc1 | inactive |
| Nc1ccn(C2CO[C@H](CO)O2)c(=O)n1 (some centres not stated) | inactive |
| O=C(O)CCNC(=O)c1ccc(N=Nc2ccc(O)c(C(=O)O)c2)cc1 | inactive |
| COC(=O)c1ccc(C(=O)OC)c(C(=O)OC)c1 | inactive |
| NC(=O)CCCCC1CCSS1 (configuration not stated) | inactive |

| SMILES | Potency |
| --- | --- |
| CCCC(=O)O[C@]1(C(=O)CCl)[C@@H](C)C[C@H]2[C@@H]3CCC4=CC(=O)C=C[C@]4(C)[C@@]3(F)C(=O)C[C@@]21C | inactive |
| Nc1nc(F)nc2c1ncn2[C@@H]1O[C@H](CO)[C@@H](O)[C@@H]1O | inactive |
| O=C(O)Cc1cc(I)c(Oc2cc(I)c(O)c(I)c2)c(I)c1 | inactive |
| CCN1CCCC1CNC(=O)c1cc(S(N)(=O)=O)ccc1OC (configuration not stated) | inactive |
| O=C(O)c1ccccc1-c1ccc(C(F)(F)F)cc1 | inactive |
| CCn1c(=O)c2c(nc(/C=C/c3ccc(OC)c(OC)c3)n2C)n(CC)c1=O | inactive |
| CCCCCOC(=O)Nc1nc(=O)n([C@@H]2O[C@H](C)[C@@H](O)[C@H]2O)cc1F | inactive |
| Nc1[nH]c(=O)ncc1F | inactive |
| CC(CCO)CCCC(C)(C)O (configuration not stated) | inactive |
| O=C1C(CCS(=O)c2ccccc2)C(=O)N(c2ccccc2)N1c1ccccc1 (configuration not stated) | inactive |
| NCCN1CCNC1=O | inactive |
| CCCC(C)CO (configuration not stated) | inactive |
| CCCCCCCCC=O | inactive |
| CC1=CC(C)C(C=O)C(C)C1 (configuration not stated) | inactive |
| NC(CS)C(=O)O (configuration not stated) | inactive |
| CC(C)N1C(=O)c2ccccc2C1=O | inactive |
| C1=C\CC/C=C\CC/C=C\CC/1 | inactive |
| CCCCc1ccc2cccc(S(=O)(=O)O)c2c1 | inactive |

system: not listed separately; test: Caspase-3/7 induction in HepG2 cells by small molecules, qHTS assay (AID 1346978); conditions: HepG2 caspase-3/7 activation, Caspase-Glo luminescence, 17 h; series mostly up to 92.4 µM; further: nearly all actives have a fitted effect of over 15% in size
Outline: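 Wild-type HepG2 cells (2,000/well) were settled 5 h at 37 C, 5% CO2, then exposed to compounds in DMSO for 17 h. Caspase-3/7 activity was read by luminescence 30 min after adding Caspase-Glo 3/7 reagent at room temperature.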

| SMILES | outcome |
| --- | --- |
| Oc1cc(O)c2c(c1)O[C@H](c1ccc(O)c(O)c1)[C@H](O)C2 | inactive |
| CCCCCC[C@@H](CCC)C(=O)O | inactive |
| CC(=O)O[C@H](CC(=O)[O-])C[N+](C)(C)C | inactive |
| CCOC(=O)[C@H](CCc1ccccc1)N[C@@H](C)C(=O)N1CCC[C@H]1C(=O)O | inactive |
| C[C@H](O)C(=O)Nc1c(I)c(C(=O)NC(CO)CO)c(I)c(C(=O)NC(CO)CO)c1I | inactive |
| [O-][N+](=Nc1ccccc1)c1ccccc1 | inactive |
| NC(N)=NS(=O)(=O)c1ccc(N)cc1 | inactive |
| CO | inactive |
| COc1ccc(N=[N+]([O-])c2ccc(OC)cc2)cc1 | inactive |
| CCCC=O | inactive |
| COc1nc(C)nc(N)n1 | inactive |
| COc1cc(C)cc(O)c1 | inactive |
| COc1ccc(NC(C)=O)cc1 | inactive |
| Nc1ccn(C2CO[C@H](CO)O2)c(=O)n1 (some centres not stated) | inactive |
| O=C(O)CCNC(=O)c1ccc(N=Nc2ccc(O)c(C(=O)O)c2)cc1 | inactive |
| COC(=O)c1ccc(C(=O)OC)c(C(=O)OC)c1 | inactive |
| NC(=O)CCCCC1CCSS1 (configuration not stated) | inactive |
| CCCC(=O)O[C@]1(C(=O)CCl)[C@@H](C)C[C@H]2[C@@H]3CCC4=CC(=O)C=C[C@]4(C)[C@@]3(F)C(=O)C[C@@]21C | inactive |
| Nc1nc(F)nc2c1ncn2[C@@H]1O[C@H](CO)[C@@H](O)[C@@H]1O | inactive |

| SMILES | outcome |
| --- | --- |
| O=C(O)Cc1cc(I)c(Oc2cc(I)c(O)c(I)c2)c(I)c1 | inactive |
| CCN1CCCC1CNC(=O)c1cc(S(N)(=O)=O)ccc1OC (configuration not stated) | inactive |
| O=C(O)c1ccccc1-c1ccc(C(F)(F)F)cc1 | inactive |
| CCn1c(=O)c2c(nc(/C=C/c3ccc(OC)c(OC)c3)n2C)n(CC)c1=O | inactive |
| CCCCCOC(=O)Nc1nc(=O)n([C@@H]2O[C@H](C)[C@@H](O)[C@H]2O)cc1F | inactive |
| Cc1c(C)n(CCN(C)C)c2ccc(C(=O)OCCN(C)C)cc12 | inactive |
| Nc1[nH]c(=O)ncc1F | inactive |
| CC(CCO)CCCC(C)(C)O (configuration not stated) | inactive |
| O=C1C(CCS(=O)c2ccccc2)C(=O)N(c2ccccc2)N1c1ccccc1 (configuration not stated) | inactive |
| NCCN1CCNC1=O | inactive |
| CCN1CCCC(OC(=O)C(c2ccccc2)c2ccccc2)C1 (configuration not stated) | inactive |
| CCCC(C)CO (configuration not stated) | inactive |
| CCCCCCCCC=O | inactive |
| CC1=CC(C)C(C=O)C(C)C1 (configuration not stated) | inactive |
| NC(CS)C(=O)O (configuration not stated) | inactive |
| CC(C)N1C(=O)c2ccccc2C1=O | inactive |
| C1=C\CC/C=C\CC/C=C\CC/1 | inactive |
| CCCCc1ccc2cccc(S(=O)(=O)O)c2c1 | inactive |
